Shown are actives, neighbours in structure and some others; about 18% of the full set was active somewhere.
VDR inh = Inhibitors of the vitamin D receptor (VDR): qHTS. VDR-SRC2-3 peptide fluorescence polarization, 2 h. Potency, µM, hits mostly inhibitors. 400,000 tested, 0.93% active. Vitamin D3 receptor (Homo sapiens), P11473
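Signal is fluorescence polarization, reporting how far test compounds block the interaction of VDR with the SRC2-3 coregulator peptide after a 2 h room-temperature incubation.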
DT40 TDP1 CPT = qHTS for Inhibitors of human tyrosyl-DNA phosphodiesterase 1 (TDP1): qHTS in cells in presence of CPT. chicken DT40 Tdp1-/-;hTDP1 cells + 20 nM CPT, ATP luminescence, 48 h. Potency, µM (top dose mostly 46.2 µM), actives largely listed as inhibitors. 420,000 tested, 12% active. AID 686979, 2013; note: nearly all actives have a fitted effect of over 55% in size
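Cell growth measured by CellTiter-Glo luminescence after a minimum 48 h, 37 C compound exposure with 20 nM CPT in Tdp1-knockout DT40 cells stably expressing hTDP1, seeded 400/well; qHTS titration format.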
PLK1 PBD inh = qHTS for Inhibitors of PLK1-PDB (polo-like kinase 1 - polo-box domain): Primary Screen; Plk1 PBD binding of FITC phosphopeptide, fluorescence polarization; Potency, µM, actives largely listed as inhibitors; Serine/threonine-protein kinase PLK1 (Homo sapiens), P53350; AID 720504, 2013; 360,000 tested, 2.8% active; note: series mostly up to about 57 µM; nearly all actives have a fitted effect of over 65% in size
GCN5L2 inh = qHTS Assay for Inhibitors of GCN5L2 | GCN5L2 HAT assay, ThioGlo1 CoA-SH fluorescence | Potency, µM (top dose mostly 58.9 µM), hits mostly inhibitors | 390,000 tested, 0.21% active | AID 504327, 2011
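Preincubate 20nM GCN5L2 with compound 15 min, RT → add 50uM ThioGlo1 + 75uM H3(1-25) + 70uM acetyl-CoA → read fluorescence 0 and 20 min. Primary qHTS; fluorescent artifacts likely.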
DT40 TDP1 no CPT = qHTS for Inhibitors of human tyrosyl-DNA phosphodiesterase 1 (TDP1): qHTS in cells in absence of CPT | DT40 Tdp1-/- hTDP1 cells, no CPT, ATP luminescence, 48 h | Potency, µM (series often up to 46.2 µM), usual class: inhibitors | 420,000 tested, 15% active; note: nearly all actives have a fitted effect of over 55% in size
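Growth kinetics read by CellTiter-Glo luminescence after ≥48 hr at 37 °C. Cells: DT40 Tdp1-/- stably carrying human TDP1, 400 per well, compound exposure in the absence of CPT (DMSO vehicle).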
TDP1 inh = qHTS Assay for Inhibitors of Tyrosyl-DNA Phosphodiesterase (TDP1). Tyrosyl-DNA phosphodiesterase 1 (Homo sapiens), Q9NUW8. recombinant TDP1, AlphaScreen DNA substrate cleavage. Potency, µM (series often up to 130 µM), hits mostly inhibitors. 350,000 tested, 0.28% active; note: nearly all actives have a fitted effect of over 40% in size
Target sequence (Q9NUW8 whole entry, looked up): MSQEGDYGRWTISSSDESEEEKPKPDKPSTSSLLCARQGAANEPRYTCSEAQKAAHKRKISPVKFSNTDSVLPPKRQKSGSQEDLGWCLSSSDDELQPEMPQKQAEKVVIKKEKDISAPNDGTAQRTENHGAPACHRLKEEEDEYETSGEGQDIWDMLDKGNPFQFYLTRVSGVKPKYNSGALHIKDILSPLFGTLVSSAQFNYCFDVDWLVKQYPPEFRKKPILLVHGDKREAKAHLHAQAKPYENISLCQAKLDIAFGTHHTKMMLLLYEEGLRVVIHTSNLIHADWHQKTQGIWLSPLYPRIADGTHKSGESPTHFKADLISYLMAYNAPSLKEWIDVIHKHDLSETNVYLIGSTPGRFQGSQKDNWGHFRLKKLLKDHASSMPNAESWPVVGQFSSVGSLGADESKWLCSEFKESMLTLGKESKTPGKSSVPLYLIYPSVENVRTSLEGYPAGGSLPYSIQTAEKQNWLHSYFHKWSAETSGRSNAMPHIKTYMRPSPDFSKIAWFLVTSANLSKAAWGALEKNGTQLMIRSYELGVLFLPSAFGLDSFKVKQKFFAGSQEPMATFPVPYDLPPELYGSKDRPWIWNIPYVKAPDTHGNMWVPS
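AlphaScreen read-out: signal falls as enzyme removes the 3' tyrosine-FITC from a 5'-biotinylated DNA oligo (15 nM, 5 min, RT). Enzyme was E. coli-made recombinant Tdp1 at 1 nM, exposed to compound for 15 min beforehand; beads 10 ug/ml, 10 min.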
Numbers stand for hits; - = inactive; ? = inconclusive; . = not tested or not shown. Calls come from the whole dose curve; as a rule, active = well fitted curve in the direction sought with a large enough effect; inconclusive = small, poorly fitted or top-dose-only effect, or another doubt; inactive = no such curve, though single readings can be large; an effect the other way counts as inactive or inconclusive.

SMILES	VDR inh	DT40 TDP1 CPT	PLK1 PBD inh	GCN5L2 inh	DT40 TDP1 no CPT	TDP1 inh
Cc1c2ccccc2nc2c(F)c(N(C)C)c(F)c(F)c12	-	?	?	-	?	-
CCOC(=O)c1nc(Nc2ccc(N3CCC(C)CC3)cc2)c2ccccc2n1	-	7.31µM	-	-	5.8µM	.
COc1cc(CC(NC(C)=O)C(=O)NC2CCN(C(=O)Nc3ccccc3C)CC2)cc(OC)c1 (stereo not drawn)	-	-	-	-	-	.
CN(CC(=O)NCc1ccc(F)cc1)S(=O)(=O)c1ccc2[nH]c3c(c2c1)CCCC3	-	20.6µM	.	-	18.4µM	-
COc1ccc(-c2cc(-c3cccs3)nc3sc(C#N)c(N)c23)cc1	-	-	-	?	?	-
CCc1ccc(NC(=O)c2sc3ncnc(N(C)C4CCCCC4)c3c2C)cc1	-	18µM	.	-	21µM	-
NS(=O)(=O)c1ccc(-c2ccc(/C=C3\NC(=S)NC3=O)o2)cc1	79µM	-	?	-	-	.
CCS(=O)(=O)NCCc1csc2nc(-c3ccc(OC)cc3)nn12	-	?	.	-	?	-
O=[N+]([O-])c1cc(Cl)ccc1N1CCN(c2cccc(C(F)(F)F)c2)CC1	-	?	-	-	9.2µM	-
CN(Cc1ccccc1)C(=O)c1cccc(NC(=O)Cc2ccc(NC(=O)C3CCN(S(=O)(=O)c4cccc([N+](=O)[O-])c4)CC3)cc2)c1	-	-	-	.	-	.
CCOC(=O)C1CCCN(CC(=O)Nc2c(C(=O)OC)[nH]c3ccc(Cl)cc23)C1 (stereo not drawn)	-	?	-	-	?	-
O=C(O)c1cccc(N2C(=O)C3C4C=CC(C4=C(c4ccccc4)c4ccccc4)C3C2=O)c1 (stereo not drawn)	-	-	30µM	-	-	-
CC1(C)CC(=O)c2cc(C(=O)Nc3ccccc3Cl)c(=O)n(-c3ccc(Cl)cc3)c2C1	-	-	.	-	?	-
O=C(Cn1cc(SCc2ccc(F)cc2)c2ccccc21)N1CCCCC1	-	16µM	.	-	16µM	-
O=Cc1cn(-c2ccccc2)nc1-c1ccncc1	-	?	-	-	23µM	-
COc1cccc(CN2CC(C(=O)NCCc3ccc(C)s3)CCC2=O)c1 (stereo not drawn)	-	-	-	-	-	-
CCN(CC)C(=O)c1sc(NC(=O)C(Sc2ccccc2)c2ccccc2)c(C(=O)OC(C)C)c1C (stereo not drawn)	-	?	?	-	16µM	-
Cc1cc(NC(=O)OC(C)(C)C)c(-n2nnnc2C(C(=O)c2ccccc2)N2CCOCC2)cc1C (stereo not drawn)	.	-	-	.	-	.
COc1cccc(NC2=CC(c3ccc(C(C)C)cc3)N(c3cccc(OC)c3)C2=O)c1 (stereo not drawn)	20µM	?	.	-	?	-
O=S1(=O)CC(N2CCSCC2)CN1Cc1cn(Cc2cccc(C(F)(F)F)c2)nn1 (stereo not drawn)	.	-	-	.	-	.
CCN(CC)CCCNC(=O)/C(=C\c1cccn1C)NC(=O)c1cccs1	-	-	-	-	-	-
COc1cc(CNC(=O)Nc2nc(C(N)Cc3ccc(C(F)(F)F)cc3)cs2)cc(OC)c1OC (stereo not drawn)	.	13µM	-	.	11.6µM	.
CCN(CC)CCCNC(=O)c1ccc(S(=O)(=O)Nc2ccc(C)c(C)c2)cc1	-	?	-	-	16.4µM	-
COc1ccccc1NC(=O)COC(=O)CC(C)(C)CC1=NS(=O)(=O)c2ccccc2N1	-	23µM	-	-	?	-
COc1ccccc1NC(=O)c1ccccc1S(=O)(=O)c1ccccc1[N+](=O)[O-]	-	?	6µM	-	?	-
SMILES	VDR inh	DT40 TDP1 CPT	PLK1 PBD inh	GCN5L2 inh	DT40 TDP1 no CPT	TDP1 inh
COCCn1c(SCC(=O)N2CCCC2)nc2c([nH]c3ccccc32)c1=O	-	-	-	-	-	-
CN(C(=O)C1CCC(CNS(=O)(=O)c2cccc3cccnc23)CC1)C1CCCCC1 (stereo not drawn)	-	?	-	-	15µM	-
COc1ccc(-c2c(C(=O)c3ccc(Br)cc3)[nH]c(N)c2C(=O)c2ccccc2)cc1OC	.	?	-	.	21µM	.
CN(Cc1cccc2ccccc12)C(=O)c1cc(COc2c(F)cccc2F)on1	-	?	-	-	?	.
CCOc1ccc(C2=Nc3ccccc3C(c3ccc(N4CCOCC4)cc3)=NN2)cc1	-	23µM	-	-	13µM	-
CC(=O)CCS(=O)(=O)c1ccc(NC(C)=O)cc1	-	13µM	-	-	18µM	-
COc1ccc(CCNC(=O)c2ccc3c(c2)N(Cc2ccc(C)cc2)CCS3)cc1OC	-	18µM	-	-	16µM	-
O=C1CCCC2=C1C(c1ccc(Br)cc1)c1c([nH]c(=S)[nH]c1=O)N2 (stereo not drawn)	?	-	27µM	?	-	-
COc1ccc(-n2c(SCC(=O)NCc3ccccc3)nc3ccsc3c2=O)cc1	-	?	.	-	?	-
CSCCC(c1nnnn1C1CCCC1)N1CCN(C/C=C/c2ccccc2)CC1 (stereo not drawn)	.	?	-	.	?	.
Cc1ccnc(NC(=O)c2ccc(S(=O)(=O)N3CCC(C)CC3)cc2)c1	-	-	-	-	-	.
O=C(CN1C(=O)S/C(=C\c2ccccc2F)C1=O)Nc1ccccc1O	-	-	-	-	-	.
COc1cc(C=Cc2nnc3c4ccccc4cnn23)cc(OC)c1OC	.	3.26µM	-	.	0.82µM	.
O=C(CSc1nccn1Cc1ccc(F)cc1)Nc1ccc2c(c1)OCCO2	-	-	.	-	-	-
CCCNC(=O)Nc1nc(C(N)c2ccc(OC)cc2)cs1 (stereo not drawn)	.	-	-	.	-	.
O=[N+]([O-])c1cc(Cl)ccc1N1CCCC1	-	-	-	-	-	-
Cc1ccc(CNC(=O)CCS(=O)(=O)c2cc3c(cc2Cl)NC(=O)CO3)cc1	?	?	27µM	-	?	-
O=C(CSc1nc2c([nH]c3ccccc32)c(=O)n1-c1ccc(Cl)cc1)N1CCc2ccccc21	-	-	.	-	-	-
C#CCNC(=O)C[C@@H]1C[C@@]2(C(=O)OCC)CCCC=C2N(CCC2=CCCCC2)C1=O	.	13µM	-	.	15µM	.
COCCCNC(=O)c1cc(S(=O)(=O)N2CCC3(CC2)OCCO3)ccc1F	.	-	-	.	-	.
O=C(Nc1ccccc1)c1cc(C2CCCCN2C(=O)CCCc2ccccc2)on1 (stereo not drawn)	.	?	-	.	?	.
C=CCn1nnnc1SCC(=O)Nc1cccc(C(F)(F)F)c1	-	-	-	?	-	-

Compound activity from PubChem BioAssay.
